We go through 13 molecules from PubChem BioAssay (Tox21).

A short description of assay [1]: qHTS assay to identify small molecule antagonists of the glucocorticoid receptor (GR) signaling pathway - cell viability counter screen (AID 720693). Further: nearly all actives have a fitted effect of over 55% in size. In general terms: Quantitative high-throughput screening tests each substance at several concentrations.
A short description of assay [2]: qHTS assay for identifying genotoxic compounds that show differential cytotoxicity against isogenic chicken DT40 cell lines with known DNA damage response pathways - wild type cell line (AID 743012). Further: nearly all actives have a fitted effect of over 60% in size. Further: potency means the concentration at half of the fitted maximal effect. The procedure, abridged: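 300 wt DT40 cells/well; cpd (DMSO) pintool-transferred after ~0.5 h at 37 C/5% CO2; 40 h incubation; CellTiter-Glo added, 30 min RT; luminescence read.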

Assay [3] in a line: qHTS assay for identifying genotoxic compounds that show differential cytotoxicity against isogenic chicken DT40 cell lines with known DNA damage response pathways - Rev3 mutant cell line (AID 743014). Further: nearly all actives have a fitted effect of over 55% in size. Further: potency means the concentration at half of the fitted maximal effect.
The nature of assay [4]: qHTS assay for identifying genotoxic compounds that show differential cytotoxicity against isogenic chicken DT40 cell lines with known DNA damage response pathways - Rad54/Ku70 mutant cell line (AID 743015). Further: nearly all actives have a fitted effect of over 60% in size. Further: potency means the concentration at half of the fitted maximal effect.
A short description of assay [5]: qHTS assay to identify small molecule antagonists of the androgen receptor (AR) signaling pathway - cell viability counter screen (AID 743033; further: nearly all actives have a fitted effect of over 45% in size).
Assay [6] in a line: qHTS assay to identify small molecule antagonists of the androgen receptor (AR) signaling pathway using the MDA cell line - cell viability counter screen (AID 743041; further: nearly all actives have a fitted effect of over 45% in size; further: potency means the concentration at half of the fitted maximal effect). The gist of the method:
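Viability read by CellTiter-Fluor fluorescence in the same wells as the antagonist screen, added after 15.5 h of a 16 h, 37C exposure. Human breast carcinoma MDA-kb2 AR-luc cells, compounds co-dosed with agonist R1881.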

Assay [7] can be described thus: qHTS assay to identify small molecule antagonists of the thyroid receptor (TR) signaling pathway - cell viability counter screen (AID 743064). Further: nearly all actives have a fitted effect of over 50% in size. Further: potency means the concentration at half of the fitted maximal effect. The gist of the method: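 Viability of T3-stimulated (1 nM final) GH3.TRE-Luc cells is measured by CellTiter-Fluor fluorescence after 23.5 h compound exposure at 37 °C plus 30 min reagent incubation.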
Assay [8] has as its system thyroid hormone receptor (rat, GH3 cells). The assay can be described thus: qHTS assay to identify small molecule agonists of the thyroid receptor (TR) signaling pathway (AID 743066; calls by dose curve).
The target in assay [9] is Estrogen receptor (Homo sapiens) (UniProt P03372). Description: qHTS assay to identify small molecule antagonists of the estrogen receptor alpha (ER-alpha) signaling pathway (AID 743069; active means well fitted curve in the direction sought with a large enough effect in the signal ratio in the repeat runs, not every such curve was filed as active; the % refers to the signal ratio). The procedure, abridged:
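Antagonist mode: compounds in DMSO were co-added with 17beta-estradiol to ER-alpha-bla HEK293 cells (2% charcoal-stripped serum) and left 18 h at 37C. Reporter inhibition was measured as FRET fluorescence after 2 h LiveBLAzer substrate at room temperature.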

A short description of assay [10]: qHTS assay to identify small molecule antagonists of the estrogen receptor alpha (ER-alpha) signaling pathway - cell viability counter screen (AID 743074; calls by dose curve;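 further: HEK293 cells carrying ER-alpha-UAS-bla reporter stimulated with 17beta-estradiol; nearly all actives have a fitted effect of over 45% in size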).
In assay [11] the target is Estrogen receptor (Homo sapiens) (UniProt P03372). Description: qHTS assay to identify small molecule agonists of the estrogen receptor alpha (ER-alpha) signaling pathway (AID 743075; calls by dose curve;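 further: HEK293 GripTite cells with ER-alpha and UAS-driven beta-lactamase reporter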).
Sequence of Estrogen receptor (Homo sapiens) (P03372 whole entry, looked up): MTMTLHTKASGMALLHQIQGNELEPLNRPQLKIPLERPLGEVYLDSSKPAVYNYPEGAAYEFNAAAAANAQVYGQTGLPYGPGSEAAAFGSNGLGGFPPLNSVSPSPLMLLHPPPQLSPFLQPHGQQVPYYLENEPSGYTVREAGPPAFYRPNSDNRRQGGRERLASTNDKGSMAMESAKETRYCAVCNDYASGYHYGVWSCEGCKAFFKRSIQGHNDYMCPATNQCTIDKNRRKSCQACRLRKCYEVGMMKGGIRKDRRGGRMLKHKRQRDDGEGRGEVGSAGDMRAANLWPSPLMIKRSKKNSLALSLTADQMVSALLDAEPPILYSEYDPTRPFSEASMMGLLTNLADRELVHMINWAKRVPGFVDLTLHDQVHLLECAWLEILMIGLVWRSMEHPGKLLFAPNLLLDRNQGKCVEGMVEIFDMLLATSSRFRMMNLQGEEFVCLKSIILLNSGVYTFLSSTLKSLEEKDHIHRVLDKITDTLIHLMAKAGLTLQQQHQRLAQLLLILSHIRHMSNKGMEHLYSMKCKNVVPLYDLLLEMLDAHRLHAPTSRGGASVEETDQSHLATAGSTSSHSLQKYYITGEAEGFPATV
Assay [12] has the same target. Description: qHTS assay to identify small molecule agonists of the estrogen receptor alpha (ER-alpha) signaling pathway using the BG1 cell line (AID 743079). Further: nearly all actives have a fitted effect of over 20% in size. Further: potency means the concentration at half of the fitted maximal effect.
Assay [13] can be described thus: qHTS assay to identify small molecule antagonists of the estrogen receptor alpha (ER-alpha) signaling pathway using the BG1 cell line - cell viability counter screen (AID 743081).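 Further: compound given together with 17beta-estradiol as the ER stimulus; nearly all actives have a fitted effect of over 45% in size.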 Further: potency means the concentration at half of the fitted maximal effect.
For the next assay, the target named is Aromatase (Homo sapiens) (UniProt P11511). The assay can be described thus: qHTS assay to identify aromatase inhibitors (AID 743083). Further: nearly all actives have a fitted effect of over 55% in size. Further: potency means the concentration at half of the fitted maximal effect.
Sequence of Aromatase (Homo sapiens) (P11511 whole entry, looked up): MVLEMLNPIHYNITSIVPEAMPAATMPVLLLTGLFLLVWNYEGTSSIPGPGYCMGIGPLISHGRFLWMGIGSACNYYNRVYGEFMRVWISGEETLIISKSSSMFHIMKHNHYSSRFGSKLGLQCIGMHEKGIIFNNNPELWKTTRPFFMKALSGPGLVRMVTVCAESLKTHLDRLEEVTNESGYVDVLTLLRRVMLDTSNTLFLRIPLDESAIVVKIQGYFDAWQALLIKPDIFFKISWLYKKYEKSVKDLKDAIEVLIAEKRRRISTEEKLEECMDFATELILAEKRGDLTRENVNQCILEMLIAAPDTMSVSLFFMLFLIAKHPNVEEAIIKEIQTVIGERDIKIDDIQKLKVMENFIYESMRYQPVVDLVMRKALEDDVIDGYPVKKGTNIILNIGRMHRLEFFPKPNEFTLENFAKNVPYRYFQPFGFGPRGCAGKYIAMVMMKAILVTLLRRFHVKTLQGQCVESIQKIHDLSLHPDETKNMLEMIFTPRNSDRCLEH
Assay [14] in a line: qHTS assay to identify small molecule antagonists of the thyroid receptor (TR) signaling pathway (AID 743065). Further: nearly all actives have a fitted effect of over 55% in size. Further: potency means the concentration at half of the fitted maximal effect. The procedure, abridged:
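Antagonism measured as loss of luciferase signal in GH3 cells stably carrying a TRE-luciferase reporter, co-treated with compound and T3 (1 nM final) for 23.5 h at 37 C. Viability was read in the same well by CellTiter-Fluor.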

Assay [15] in a line: qHTS assay to identify small molecule antagonists of the estrogen receptor alpha (ER-alpha) signaling pathway using the BG1 cell line (AID 743080; calls by dose curve;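 further: BG1 cells stimulated with 17beta-estradiol alongside compound; series mostly up to about 70 µM; nearly all actives have a fitted effect of over 25% in size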). The procedure, abridged: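 BG1Luc4E2, endogenous ER-alpha, 4xERE-luc; 5 d charcoal-stripped FBS, phenol red free; 24 h plating; cpd + 17beta-estradiol 21.5 h, 37 C/5% CO2; CellTiter-Fluor viability 30 min, then ONE-Glo luciferase 30 min RT.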

In assay [16] the target is Androgen receptor (Homo sapiens) (UniProt P10275). Description: qHTS assay to identify small molecule antagonists of the androgen receptor (AR) signaling pathway (AID 743035; active means well fitted inhibition curve with a large enough effect in the signal ratio in the repeat runs, not every such curve was filed as active; the % refers to the signal ratio). The gist of the method: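 In this cell-based reporter screen, compounds were tested in concentration series against R1881-activated HEK293 cells expressing beta-lactamase under UAS control; after 16 h at 37C, FRET substrate was added and fluorescence read 2 h later.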
Sequence of Androgen receptor (Homo sapiens) (P10275 whole entry, looked up): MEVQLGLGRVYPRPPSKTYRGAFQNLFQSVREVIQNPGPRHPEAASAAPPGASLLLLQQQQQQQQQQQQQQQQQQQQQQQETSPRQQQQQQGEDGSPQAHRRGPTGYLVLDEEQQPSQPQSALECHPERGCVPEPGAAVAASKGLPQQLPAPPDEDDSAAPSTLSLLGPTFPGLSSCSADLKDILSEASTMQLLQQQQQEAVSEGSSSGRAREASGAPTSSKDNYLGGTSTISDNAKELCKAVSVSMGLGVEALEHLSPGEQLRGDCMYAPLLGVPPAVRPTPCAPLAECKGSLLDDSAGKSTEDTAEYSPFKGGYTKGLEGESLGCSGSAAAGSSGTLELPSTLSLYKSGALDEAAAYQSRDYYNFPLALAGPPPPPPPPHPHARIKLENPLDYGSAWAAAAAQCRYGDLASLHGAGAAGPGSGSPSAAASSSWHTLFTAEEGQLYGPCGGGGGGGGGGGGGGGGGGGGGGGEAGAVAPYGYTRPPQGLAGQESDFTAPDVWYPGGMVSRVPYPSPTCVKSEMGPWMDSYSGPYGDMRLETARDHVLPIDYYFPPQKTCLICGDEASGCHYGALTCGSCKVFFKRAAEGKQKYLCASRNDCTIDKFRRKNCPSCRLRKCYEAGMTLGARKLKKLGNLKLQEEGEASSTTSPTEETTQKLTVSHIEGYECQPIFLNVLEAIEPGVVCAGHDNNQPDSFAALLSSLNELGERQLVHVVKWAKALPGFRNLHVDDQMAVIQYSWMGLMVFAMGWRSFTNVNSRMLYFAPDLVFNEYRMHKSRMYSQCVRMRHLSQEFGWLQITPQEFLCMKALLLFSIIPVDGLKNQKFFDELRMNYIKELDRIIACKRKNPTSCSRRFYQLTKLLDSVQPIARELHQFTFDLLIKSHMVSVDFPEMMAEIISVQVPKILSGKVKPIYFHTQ

Assay [17] has the same target. Description: qHTS assay to identify small molecule agonists of the androgen receptor (AR) signaling pathway (AID 743036; active means well fitted activation curve with a large enough effect in the signal ratio in the repeat runs, with a control signal flat, not every such curve was filed as active; the % refers to the signal ratio). The gist of the method:
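Screening used 2,000 AR-bla HEK293 cells per well, treated 16 h at 37C with test compounds in DMSO alongside positive and DMSO-only controls; beta-lactamase activity was then read by LiveBLAzer B/G FRET fluorescence after 2 h at room temperature.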

Assay [18] has the same target. Description: qHTS assay to identify small molecule agonists of the androgen receptor (AR) signaling pathway using the MDA cell line (AID 743040; further: nearly all actives have a fitted effect of over 20% in size). The gist of the method: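 Luciferase agonist assay: 16 h compound exposure at 37C without CO2 in MDA-kb2 AR-luc cells, whose MMTV promoter responds to both AR and GR. Luminescence measured after 30 min room-temperature incubation with ONE-Glo.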

The target is the same in assay [19]. The assay can be described thus: qHTS assay to identify small molecule antagonists of the androgen receptor (AR) signaling pathway using the MDA cell line (AID 743042; further: nearly all actives have a fitted effect of over 55% in size). The procedure, abridged:
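Antagonist mode: compounds plus R1881 agonist added to MDA-kb2 AR-luc cells, incubated 16 h at 37C. Luciferase reporter luminescence quantified, with multiplexed CellTiter-Fluor readout for cell viability.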

Results filed as inconclusive are left out. Activity calls are given as the source filed them. Unless noted, the call rests on the fitted dose curve; in most records, active means well fitted curve in the direction sought with a large enough effect in the repeat runs; inconclusive means weak or mixed curves; inactive means no such curve, though single readings can be large; an effect the other way counts as inactive or inconclusive.

In the case of `CC(=O)NCCCS(=O)(=O)O`, the Potency result in [1], in [2], in assay [3], in [4], in [5] and in [6] was “inactive” throughout. For the same molecule, the Potency result in assay [7], in assay [8], in assay [9], in assay [11], in assay [12] and in assay [13] was “inactive” each time. For the same molecule, the Potency entry with Aromatase (Homo sapiens) was “inactive”. For the same molecule, the molecule was classed as inactive in assay [10].
As for `CN1CCC(=C2c3ccccc3CCc3sccc32)CC1`, the Potency entry in [1], in assay [5], in assay [6], in assay [9], in assay [11] and in [15] was “inactive” throughout. For the same molecule, the Potency entry (in assay [13]; with Aromatase (Homo sapiens)) was “inactive” each time. Moreover, the Potency in [2] was 6.68 µM (active); in assay [3], 15 µM (active); in assay [4], 11.9 µM (active); in [7] it was 21.1 µM (active); in assay [14], 26.6 µM (active). In addition, the molecule was called inactive in assay [10].
For `CC(C)(C)c1ccc(OCC2CO2)cc1` (centres undefined), the Potency entry in assay [1], in assay [2], in [3], in assay [4], in assay [5] and in assay [6] was “inactive” throughout. Besides, the Potency entry (in assay [7]; in assay [8]; in assay [9]; in [11]; in assay [13]; in the assay with Aromatase (Homo sapiens)) was “inactive” each time. The call in assay [10] was inactive. For the same molecule, the Potency in [12] was 39.4 µM (active).
In the case of `N#Cc1c(F)cccc1F`, the Potency result in assay [1], in [2], in [3], in assay [4], in assay [5] and in [6] was “inactive” in each case. Moreover, the Potency result (in assay [7]; in [8]; in [13]; in the assay with Aromatase (Homo sapiens)) was “inactive” in each case. Further, the call in assay [10] was inactive.
`CC(=O)OCCc1ccccc1`: the Potency result in [1], in assay [2], in assay [3], in [4], in [5] and in assay [6] was “inactive” in each case. Also, the Potency entry in [14], in assay [8], in assay [9], in assay [11], in [12] and in assay [15] was “inactive” each time. In addition, the Potency entry (in assay [13]; with Aromatase (Homo sapiens)) was “inactive” throughout. Besides, the molecule was called inactive in assay [10].
As to `Nc1nc(CC(=O)O)cs1`, the Potency entry in [1], in [2], in assay [3], in assay [4], in [5] and in assay [6] was “inactive” throughout. The Potency result (in [7]; in assay [14]; in assay [8]; in assay [13]; with Aromatase (Homo sapiens)) was “inactive” each time. Besides, the molecule was classed as inactive in assay [10].
`Cc1cc(C)c(S(=O)(=O)O)cc1N=Nc1cc(S(=O)(=O)O)c2ccccc2c1O`: the Potency entry in [1], in assay [2], in assay [3], in assay [5], in [16] and in [18] was “inactive” throughout. In addition, the Potency entry (in [19]; in assay [8]; with Aromatase (Homo sapiens)) was “inactive” throughout. The outcome in assay [17] and in assay [10] was inactive. The Potency in assay [6] was 30.6 µM (active); in assay [7], 34.4 µM (active); in [13], 54.5 µM (active).
For the molecule `CC(=O)O[C@H]1C[C@@H]2CC[C@@H]3[C@H](CC[C@@]4(C)[C@H]3C[C@H]([N+]3(C)CCCCC3)[C@@H]4OC(C)=O)[C@@]2(C)C[C@@H]1N1CCCCC1`, the Potency result in [1], in [2], in [3], in assay [4], in [5] and in assay [6] was “inactive” each time. In addition, the Potency result (in [9]; in [11]; in assay [13]; in the assay with Aromatase (Homo sapiens)) was “inactive” throughout. The molecule was classed as inactive in assay [10]. The Potency in assay [12] is 33.5 µM (active).
Turning to `CCCCCC/C=C/C=O`, the Potency entry in assay [1], in assay [2], in [3], in assay [5], in assay [16] and in [7] was “inactive” each time. Further, the Potency result (in assay [14]; in assay [8]; in assay [13]; in the assay with Aromatase (Homo sapiens)) was “inactive” in each case. The outcome in assay [10] was inactive.
Consider `CN1CCC(OC(c2ccccc2)c2ccccc2)CC1`, for which the Potency result in [1], in [5], in assay [6], in assay [8], in [9] and in [11] was “inactive” throughout. The Potency result (in assay [13]; with Aromatase (Homo sapiens)) was “inactive” throughout. For the same molecule, the Potency in assay [2] is 11.4 µM (active); in assay [3], 12.7 µM (active); in assay [4] it was 11.4 µM (active). The outcome in assay [10] was inactive.
Regarding `CCOc1ccc2[nH]cc(C(=O)NCc3ccccc3)c(=O)c2n1`, the Potency entry in [1], in assay [6], in assay [8], in assay [9], in assay [11] and in assay [13] was “inactive” throughout. Besides, the Potency in assay [2] was 43.3 µM (active); in assay [3], 48.6 µM (active); in [4], 24.3 µM (active); with Aromatase (Homo sapiens), 61.1 µM (active). The molecule was classed as inactive in [10].
For the molecule `CC1CCc2cc(F)cc3c(=O)c(C(=O)O)cn1c23` (centres undefined), the Potency result in assay [1], in [2], in assay [3], in assay [4], in assay [5] and in assay [6] was “inactive” each time. Further, the Potency entry in assay [14], in assay [8] and in assay [13] was “inactive” each time. Moreover, the outcome in [10] was inactive.
For `CCN(CC)CCOc1ccc2c(c1)C(=O)c1cc(OCCN(CC)CC)ccc1-2`, the Potency result (in assay [1]; in assay [5]; in [6]; in assay [8]; with Aromatase (Homo sapiens)) was “inactive” in each case. The Potency in [2] was 5.31 µM (active); in assay [3] it was 2.66 µM (active); in assay [4], 5.96 µM (active). Further, the molecule was called inactive in [10].
